# Compound activity (PubChem)
# An excerpt weighted towards active compounds, which were near 4% of everything screened.
# TIM10 inh: TIM10 yeast growth inhibition. S. cerevisiae TIM10 strain growth, BacTiter-Glo luminescence, 24 h. inhibition, % at 10 µM. hit rate 1.4% among 330,000. AID 463195;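 active = inhibition of 40% or more at the single tested concentration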;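 note: wild-type TIM10 isogenic control strain grown at permissive 25 °C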
# NALP1 yeast inh: inhibitors of NALP1 inflammasome in yeast; S. cerevisiae NALP1/ASC/caspase-1 growth, X-gal OD620, 72 h; hit rate 0.61% among 280,000; inhibition, % at 10 µM; in the data active = inhibition mostly above about 24%, no sharp cut-off; inactive = mostly below about 32%
# tim23-1 inh: tim23-1 yeast growth inhibition. hit rate 1.3% among 330,000. inhibition, % at 20 µM. S. cerevisiae tim23-1 growth, BacTiter-Glo luminescence, 24 h;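 active = growth inhibition of the mutant yeast at or above 50%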;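 note: temperature-sensitive mutant grown at 25 °C; plate controls were DMSO-treated mutant yeast for no effect and medium wells lacking yeast for full effect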
# tim10-1 inh: inhibits growth of tim10-1 mutant yeast. S. cerevisiae tim10-1 ts strain growth, BacTiter-Glo, 24 h. inhibition, % at 20 µM. hit rate 2.2% among 330,000;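 active = inhibition of at least 40%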;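 note: mutant grown at 25 °C; 0% = DMSO wells with yeast and 100% = wells holding no yeast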
# NALP3 yeast inh: NALP3 inhibition in yeast | inhibition, % at 10 µM | Yeast reconstituted NLRP3/ASC/caspase-1, beta-gal luminescence, 24 h | hit rate 0.39% among 330,000;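 active = inhibition of 50% or more; inactive = inhibition below 50%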;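 note: plate controls were induced DMSO wells for no effect and uninduced yeast grown without galactose for full effect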
# tim10-1 confirm: confirmation of tim10-1 mutant yeast growth inhibitors; hit rate 56% among 7,400; shares compounds with tim10-1 inh; AID 463213; inhibition, % at 20 µM; S. cerevisiae tim10-1 ts strain growth, BacTiter-Glo, 24 h;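 active = inhibition of yeast growth at or above a set limit in either of two repeat tests at 20 µM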;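 note: tim10-1 mutant grown at permissive 25 °C to find synthetic lethal compounds; 0% = DMSO yeast wells and 100% = medium wells without yeast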
# TIM10 conf: confirmation of TIM10 yeast growth inhibitors; shares compounds with TIM10 inh; S. cerevisiae tim10 strain growth, BacTiter-Glo luminescence, 24 h; inhibition, % at 10 µM; hit rate 63% among 4,600; AID 463215;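 active = inhibition of yeast growth at or above a set limit in either of two replicates at 10 µM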;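 note: this counterscreen used the strain with wild-type TIM10; 0% = yeast with DMSO and 100% = medium wells lacking yeast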
# * hit, by the source's call; · = not tested or not shown.
SMILES,TIM10 inh,NALP1 yeast inh,tim23-1 inh,tim10-1 inh,NALP3 yeast inh,tim10-1 confirm,TIM10 conf
c1coc(C2=Nc3cccc4cccc(c34)N2)c1,49*,1,49,47*,21,26,24
O=C(Cn1ccc2ccccc2c1=O)NCC(=O)N1CCN(c2ccccc2F)CC1,9,14,9,-18,15,·,·
O=C(N/N=C/c1cccc(F)c1)c1ccc(Cl)cc1,-2,10,3,-25,29,·,·
Cc1noc(C)c1S(=O)(=O)N(C)C[C@H]1Oc2c(NS(=O)(=O)c3cn(C)cn3)cccc2C(=O)N([C@H](C)CO)C[C@@H]1C,4,·,-13,-4,7,·,·
N/C(=N\OC(=O)c1cccc2ccccc12)c1cccc([N+](=O)[O-])c1,6,-4,22,33,23,·,·
Oc1ccc(Cl)cc1-c1cc(-c2ccccc2Cl)[nH]n1,41*,17,37,49*,7,36*,37*
Cc1ccc(Nc2nnc(SCC(=O)c3ccc(Br)s3)s2)c(C)c1,46*,24,38,43*,27,34*,-7
CSc1oc(-c2ccco2)nc1S(=O)(=O)c1ccccc1,-8,-6,14,12,-3,·,·
Cc1ccc(CNS(=O)(=O)c2ccc(-c3cnc(C4CC4)o3)cc2)cc1,28,4,45,27,17,·,·
Cc1ccc(-n2cnc3cc(NCc4cccs4)ccc32)cc1,63*,-3,28,56*,34,57*,64*
CCN(C[C@H]1N[C@@](CC)(C(=O)OC)[C@H]2C(=O)N(C)C(=O)[C@@H]12)C(=O)c1ccccc1,12,·,0,-6,14,·,·
Cc1ccc(Sc2nc(-c3ccccc3)nnc2C(F)(F)F)cc1,41*,38,28,40*,0,38*,3
CCOC(=O)c1cccc(NC(=O)Nc2cc(OC)ccc2OC)c1,40*,-4,39,41*,22,28,28
Cc1ccccc1C(=O)O/N=C(\N)c1cccc([N+](=O)[O-])c1,50*,0,48,68*,35,74*,48*
Cc1ccc(NC(=O)C2CC2c2ccccc2)c([N+](=O)[O-])c1 (stereo not given),-4,0,25,14,12,·,·
COc1ccccc1N(CC(O)CN1CCOCC1)S(=O)(=O)c1ccccc1 (stereo not given),0,-2,3,-9,17,·,·
COc1ccc(-c2cc(C(=O)N3CCN(C(c4ccccc4)c4ccccc4)CC3)no2)cc1OC,56*,3,33,51*,14,60*,45*
CC(C)CN1C(=O)/C(=C/c2cccs2)NC1=S,48*,-34,50,43*,-32,17,40*
O=C1C2C3C=CC(C4CC34)C2C(=O)N1c1cccc2ccccc12 (stereo not given),0,4,23,13,18,·,·
O=C(COC(=O)/C=C/C(=O)OCC(=O)NC12CC3CC(CC(C3)C1)C2)NC12CC3CC(CC(C3)C1)C2,45*,14,36,56*,25,43*,13
CO/N=C/c1ccc(N2CCN(C(=O)c3ccc(F)cc3)CC2)c([N+](=O)[O-])c1,26,·,43,34,36,·,·
COC(=O)c1cc(NC(=O)CN(C)C2CCS(=O)(=O)C2)cc(C(=O)OC)c1 (stereo not given),-3,·,7,7,-2,·,·
Cc1coc2c1C(=O)C(=O)c1c-2ccc2c1CCCC2(C)C,44*,-13,47,48*,8,38*,37*
COc1ccc(C(=O)NCCc2nnc3ccc(SCC(=O)N4CCCCC4)nn23)cc1,5,8,-23,-15,18,·,·
CCOc1ccc(CSCCNC(=S)Nc2ccccc2)cc1,47*,40,45,42*,48,20,-40
SMILES,TIM10 inh,NALP1 yeast inh,tim23-1 inh,tim10-1 inh,NALP3 yeast inh,tim10-1 confirm,TIM10 conf
O=C(NN1C(=O)/C(=C\c2cccnc2)SC1=S)C(c1ccccc1)c1ccccc1,40*,14,35,46*,27,39*,-20
Cc1ccc(C)c(S(=O)(=O)N2CCN(C(=O)c3sccc3C)CC2)c1,18,·,29,24,14,·,·
O=C(NC(=S)N1CCN(c2ccc(C(F)(F)F)cc2[N+](=O)[O-])CC1)c1cccs1,40*,28,47,44*,26,21,9
COc1ccc2cc3cc(C(=O)NCCN4CCN(Cc5ccccc5)CC4)oc3nc2c1,75*,13,39,57*,15,58*,-21
N#Cc1nc(-c2cccs2)oc1NCCN1CCOCC1,-3,1,-2,10,8,·,·
O=c1[nH][nH]c(-c2ccccc2)c1C=Nc1ccc(OC(F)(F)F)cc1,41*,8,47,42*,8,37*,37*
CCCCNC(=S)Nc1ccc(Oc2ccccc2)cc1,17,-17,42,16,46,·,·
C=C(C)COc1ccc(-c2n[nH]c(C)c2-c2ccc(OC)c(OC)c2)c(O)c1,41*,2,43,44*,-14,33*,38*
COc1ccc(OC)c2c1C(=O)C(Cl)=C(Cl)C2=O,96*,39*,24,91*,36,94*,99*
Cc1cc(C)cc(CC2CC(=O)N(c3ccc([N+](=O)[O-])cc3)C2=O)c1 (stereo not given),-29,2,28,-23,24,·,·
CCCn1nc(NC(=O)CC)c2cc3cccc(C)c3nc21,20,8,24,17,21,·,·
CC(C)C(NC(=O)C1CC(=O)N(Cc2ccccc2)C1)c1nc2ccccc2[nH]1 (stereo not given),-11,·,4,5,7,·,·
Cc1ccc(C)c(-c2cc(C(=O)NC3CC3)c3ccccc3n2)c1,-7,5,22,-14,4,·,·
CC1=Nc2ccccc2/C1=C\c1nc(-c2ccccc2)oc1O,45*,1,26,42*,23,34*,35*
CNc1ccccc1C(C)(C)c1cc(-c2cccc(Br)c2)no1,13,-5,31,37,-2,·,·
c1ccc(Nc2ncnc3sc4c(c23)CCC4)cc1,-25,11,20,24,33,·,·
Cc1ccc2nc(-c3ccccc3)c(CN3CCN(c4ccccc4F)CC3)n2c1,51*,25,49,56*,6,42*,37*
CCCCCCCC(=O)N/N=C/c1ccc([N+](=O)[O-])o1,49*,41,43,55*,28,56*,26
COc1ccc(-c2nc(C#N)c(NCc3ccc(C)cc3)o2)cc1OC,19,2,1,5,19,·,·
Cc1ccc2cc(/C=C(\C#N)C(N)=O)c(N3CCCCC3)nc2c1,46*,25,32,42*,17,18,34*
Cc1ccc(-c2cc(N)n(-c3ccc(C)cc3)n2)cc1,11,8,8,6,29,·,·
